The structures appear in SMILES notation. Hit rate of the full screen: of about 2,000 compounds, about 250 (12%) were called active. Cut-off read from the data, not from the text of the source: active = hERG blockade below about -20% or above about 20%; inactive = in between. Shown is part of a subset that was picked to be rich in actives.

For the test, the target named is Voltage-gated inwardly rectifying potassium channel KCNH2 (Homo sapiens) (UniProt Q12809). Kind of test: modulators of KCNH2 ion channel function, cellular (AID 376).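 Note: 0% = buffer alone and 100% = reference blocker.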 Conditions: hERG-expressing cells, channel activity single-concentration screen; concentration not given here.
Voltage-gated inwardly rectifying potassium channel KCNH2 (Homo sapiens), sequence (Q12809 whole entry, looked up): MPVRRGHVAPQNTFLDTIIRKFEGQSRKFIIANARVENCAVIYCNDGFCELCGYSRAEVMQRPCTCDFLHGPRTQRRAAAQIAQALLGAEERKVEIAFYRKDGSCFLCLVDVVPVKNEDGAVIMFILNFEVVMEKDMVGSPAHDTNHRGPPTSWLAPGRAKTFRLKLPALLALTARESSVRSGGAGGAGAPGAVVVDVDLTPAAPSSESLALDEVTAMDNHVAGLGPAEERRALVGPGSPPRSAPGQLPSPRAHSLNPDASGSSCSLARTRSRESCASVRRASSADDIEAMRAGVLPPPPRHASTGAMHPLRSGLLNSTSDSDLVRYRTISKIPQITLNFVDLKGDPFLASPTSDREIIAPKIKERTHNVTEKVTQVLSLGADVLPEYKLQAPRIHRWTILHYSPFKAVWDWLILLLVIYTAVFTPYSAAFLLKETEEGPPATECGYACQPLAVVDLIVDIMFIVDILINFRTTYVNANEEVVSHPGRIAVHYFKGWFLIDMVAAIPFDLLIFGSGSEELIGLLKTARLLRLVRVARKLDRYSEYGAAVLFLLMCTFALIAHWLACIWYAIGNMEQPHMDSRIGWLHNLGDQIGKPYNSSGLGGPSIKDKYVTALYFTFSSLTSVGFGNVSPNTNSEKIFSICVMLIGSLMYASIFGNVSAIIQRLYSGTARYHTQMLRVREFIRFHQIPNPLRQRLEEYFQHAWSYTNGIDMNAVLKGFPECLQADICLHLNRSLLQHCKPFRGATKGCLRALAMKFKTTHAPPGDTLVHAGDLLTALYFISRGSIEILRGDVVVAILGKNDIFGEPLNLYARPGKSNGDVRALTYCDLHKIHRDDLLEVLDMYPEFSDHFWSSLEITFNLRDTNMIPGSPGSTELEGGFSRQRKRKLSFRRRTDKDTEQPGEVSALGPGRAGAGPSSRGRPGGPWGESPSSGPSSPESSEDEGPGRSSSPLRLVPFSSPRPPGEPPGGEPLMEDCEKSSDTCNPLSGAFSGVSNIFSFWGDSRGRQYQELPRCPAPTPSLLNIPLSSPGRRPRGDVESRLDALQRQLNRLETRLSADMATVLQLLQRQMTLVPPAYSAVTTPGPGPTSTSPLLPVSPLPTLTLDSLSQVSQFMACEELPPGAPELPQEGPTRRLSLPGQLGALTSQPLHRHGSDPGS
Regarding `CC1CCC2(C(=O)O)CCC3(C)C(=CCC4C5(C)CC(O)C(O)C(C)(CO)C5C(O)CC43C)C2C1C` (stereo not drawn), the hERG blockade is 17.2% (inactive).

`CC(C)(CC1(C)NC(=O)NC1=O)OCc1ccccc1` (stereo not drawn): the hERG blockade was -10.8% (inactive). Regarding `CN(C)CCN(c1ccccn1)c1ccccn1`, the hERG blockade was -15.1% (inactive). As to `Nc1nccc(Nc2ccc(S(N)(=O)=O)cc2)n1`, the hERG blockade was 20.2% (active).

Take `CN1CCN(Cc2nc3cccc4c3c([n+]2[O-])-c2ccccc2-4)CC1`: the hERG blockade is 39.2% (active). On to `CCOC(=S)SCC(=O)O`, for which the hERG blockade was 0.925% (inactive).

For the compound `Cc1cc(Cl)nc(NC(=O)CSc2ccc(Cl)cc2)n1`, the hERG blockade was -7.4% (inactive). In the case of `O=C(NC1(C(=O)O)CC1c1ccccc1)c1ccccc1` (stereo not drawn) it was 6.62% (inactive).

In the case of `CN(C)S(=O)(=O)Nc1ccccn1`, the hERG blockade was 4.55% (inactive). Turning to `C[N+]1(Cc2ccc(Cl)c(Cl)c2)CCCC1c1ccc[n+](Cc2ccc(Cl)c(Cl)c2)c1` (stereo not drawn), the hERG blockade was 16.1% (inactive). Regarding `Fc1cccc(CSc2ncnc3c2ncn3C2CCCS2)c1` (stereo not drawn), the hERG blockade was 12.5% (inactive). `C[N+](C)(C)CC(=O)NN=Cc1ccncc1`: the hERG blockade is -9.76% (inactive). With `CC(CCc1nc2ccccc2s1)(c1ccc(O)cc1)c1ccc(O)cc1`, the hERG blockade is 24% (active). Regarding `OCC1OC(n2cnc3c(C=C(O)c4ccccc4)ncnc32)C(O)C1O` (stereo not drawn), the hERG blockade was 9.21% (inactive). As for `C[N+](C)(N)Cc1nc(-c2ccc(Cl)cc2)no1`, the hERG blockade is 1.91% (inactive).

For `CCCn1cnc2c(SCc3ccc(Cl)cc3)nc(N)nc21`, the hERG blockade was -2.91% (inactive). Turning to `Cc1cccc(Cl)c1NCC(O)CN1CCN(C)CC1` (stereo not drawn), the hERG blockade is -2.1% (inactive).

As for `O=C(O)c1ccc([N+](=O)[O-])c(P(=O)(O)O)c1`, the hERG blockade is -6.85% (inactive). In the case of `COC(=O)CCC(C)C1CCC2C3CCC4CC(O)CCC4(C)C3CCC12C` (stereo not drawn) it was 3.2% (inactive); in that of `CC(C)Cn1cnc2c(SCc3ccccn3)nc(N)nc21`, -2.95% (inactive).

Take `COc1ccc(C=C(C#N)C(N)=O)cc1OC`: the hERG blockade was 4.46% (inactive). Regarding `COc1ccc(C(=O)CCN(C)C)c2ccccc12`, the hERG blockade is 7.02% (inactive).

Turning to `Cc1ccc(C(O)c2cnc(C)n2Cc2ccccc2)cc1` (stereo not drawn), the hERG blockade was 0.183% (inactive). Consider `CN(CCc1ccccn1)c1ccc2c(c1)C(=O)c1ccccc1-2`, for which the hERG blockade is 75.4% (active). On to `c1ccc(SC(Sc2ccccc2)c2ccc3c(c2)OCO3)cc1`, for which the hERG blockade was 15.6% (inactive).

As for `CC(C)(COC1CC2CCC1(C)C2(C)C)[N+](=O)[O-]` (stereo not drawn), the hERG blockade is -4.38% (inactive). With `N#CC(=CNc1ccccn1)C(=O)C1CC1`, the hERG blockade is 0.609% (inactive). `Cc1cc(C)nc(NC(=O)COc2ccc(Cl)cc2)c1`: the hERG blockade was 16.6% (inactive).

(Values after PubChem BioAssay AID376 (PDSP, 2006).)
